# Results taken from PubChem BioAssay.
# Activity calls are given as the source filed them.
# Assays:
# [1] = optical density shifts of acrAB sulA E. coli – strain DRC41, OD650, 48 h, E. coli filamentation inducer project, primary screen (AID 1152); settings: higher = more signal, called active from +8 up or from −8 down;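 further: E. coli MC1000 strain DRC41 lacking acrAB efflux pump and sulA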
# [2] = probe aLefty1 binding on compound microarray – biochemical, small-molecule microarray, 635/667 nm fluorescence, primary screen (AID 1153); settings: higher = more signal;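 further: score merges spot fluorescence with signal-to-noise ratio from the scanned slide images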
# [3] = plasmodial surface anion channel blockers, osmotic lysis – cell-based, P. falciparum Indochina, OD700, 1 h, primary screen (AID 1154); settings: P. falciparum Indochina infected RBC osmotic lysis, higher = more signal, called active from +8 up or from −8 down
# [4] = plasmodial surface anion channel blockers, osmotic lysis – cell-based, P. falciparum Indochina, OD700, 2 h, primary screen (AID 1155);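 further: lysis reports solute entry through the parasite surface anion channel PSAC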; settings: P. falciparum Indochina infected erythrocytes, higher = more signal, called active from +8 up or from −8 down
# [5] = changes in parasitized red cell lysis, either direction – P. falciparum Indochina, OD700, 3 h, PSAC antagonist project, primary screen (AID 1156); settings: P. falciparum-infected erythrocytes, osmotic lysis, higher = more signal, called active from +8 up or from −8 down
# [6] = plasmodial surface anion channel blockers, osmotic lysis – cell-based, P. falciparum Indochina, OD700, 18 h, primary screen (AID 1157); settings: P. falciparum Indochina infected erythrocytes, osmotic lysis OD700, 18 h; higher = more signal, called active from +8 up or from −8 down
# [7] = S6 kinase pathway phospho-S6 level changes – cell-based, A549, cytoblot, luminescence, serum-stimulated, primary screen (AID 1158); settings: 5 h, higher = more signal;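 further: serum-stimulated A549 lung adenocarcinoma cells; signal is phosphorylated S6 detected by cytoblot immunostaining with HRP secondary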
# [8] = target: NADPH oxidase 2 (Homo sapiens) (UniProt P04839); experiment: compounds shifting NOX2 Amplex Red fluorescence – cell-based, HEK293-NOX2, PMA-stimulated, NOX inhibitor project, primary screen (AID 1159); settings: 45 min, higher = more signal, called active from +8 up or from −8 down; further: test concentration not given here
# Sequence of NADPH oxidase 2 (Homo sapiens) (P04839 whole entry, looked up): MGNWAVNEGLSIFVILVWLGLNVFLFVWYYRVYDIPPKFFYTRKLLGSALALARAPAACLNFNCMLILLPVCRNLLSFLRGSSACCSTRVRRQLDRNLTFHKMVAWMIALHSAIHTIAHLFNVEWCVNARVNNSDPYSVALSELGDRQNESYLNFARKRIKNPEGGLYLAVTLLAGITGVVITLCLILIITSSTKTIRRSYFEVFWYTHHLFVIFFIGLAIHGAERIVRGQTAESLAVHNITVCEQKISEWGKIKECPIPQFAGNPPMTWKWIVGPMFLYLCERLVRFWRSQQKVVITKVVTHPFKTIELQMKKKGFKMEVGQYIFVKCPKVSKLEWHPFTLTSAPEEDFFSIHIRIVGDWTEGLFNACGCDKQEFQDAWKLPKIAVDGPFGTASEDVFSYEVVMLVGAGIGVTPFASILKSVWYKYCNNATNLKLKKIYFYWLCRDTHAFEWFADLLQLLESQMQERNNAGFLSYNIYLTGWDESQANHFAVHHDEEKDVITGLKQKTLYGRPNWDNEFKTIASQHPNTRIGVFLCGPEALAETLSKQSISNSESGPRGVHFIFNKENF
# [9] = target: NADPH oxidase 4 (Homo sapiens) (UniProt Q9NPH5); experiment: compounds shifting NOX4 Amplex Red fluorescence – cell-based, HEK293-NOX4, tetracycline-induced, NOX inhibitor project, primary screen (AID 1160); settings: HEK293-NOX4, Amplex Red H2O2 fluorescence, 45 min; higher = more signal, called active from +8 up or from −8 down
# Sequence of NADPH oxidase 4 (Homo sapiens) (Q9NPH5 whole entry, looked up): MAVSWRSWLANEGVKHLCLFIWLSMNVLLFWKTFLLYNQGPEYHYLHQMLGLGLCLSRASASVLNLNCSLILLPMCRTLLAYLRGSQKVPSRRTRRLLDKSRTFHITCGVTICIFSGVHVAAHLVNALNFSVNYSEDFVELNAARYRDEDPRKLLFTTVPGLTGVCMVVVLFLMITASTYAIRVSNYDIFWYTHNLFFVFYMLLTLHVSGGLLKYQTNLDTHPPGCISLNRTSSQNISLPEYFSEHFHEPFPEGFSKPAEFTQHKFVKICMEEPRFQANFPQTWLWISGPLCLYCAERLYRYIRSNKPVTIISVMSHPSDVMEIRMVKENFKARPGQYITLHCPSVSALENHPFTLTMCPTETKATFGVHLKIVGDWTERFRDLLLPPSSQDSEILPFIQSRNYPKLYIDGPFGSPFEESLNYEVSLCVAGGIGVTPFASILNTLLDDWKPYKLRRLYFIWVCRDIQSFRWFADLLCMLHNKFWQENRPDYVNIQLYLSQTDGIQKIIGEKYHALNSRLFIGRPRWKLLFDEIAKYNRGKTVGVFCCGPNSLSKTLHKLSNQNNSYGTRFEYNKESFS
# [10] = target: NADPH oxidase 5 (Homo sapiens) (UniProt Q96PH1); experiment: compounds shifting NOX5 Amplex Red fluorescence – cell-based, HEK293-NOX5, NOX inhibitor project, primary screen (AID 1161); settings: HEK293-NOX5, ionomycin, 45 min, higher = more signal
# Sequence of NADPH oxidase 5 (Homo sapiens) (Q96PH1 whole entry, looked up): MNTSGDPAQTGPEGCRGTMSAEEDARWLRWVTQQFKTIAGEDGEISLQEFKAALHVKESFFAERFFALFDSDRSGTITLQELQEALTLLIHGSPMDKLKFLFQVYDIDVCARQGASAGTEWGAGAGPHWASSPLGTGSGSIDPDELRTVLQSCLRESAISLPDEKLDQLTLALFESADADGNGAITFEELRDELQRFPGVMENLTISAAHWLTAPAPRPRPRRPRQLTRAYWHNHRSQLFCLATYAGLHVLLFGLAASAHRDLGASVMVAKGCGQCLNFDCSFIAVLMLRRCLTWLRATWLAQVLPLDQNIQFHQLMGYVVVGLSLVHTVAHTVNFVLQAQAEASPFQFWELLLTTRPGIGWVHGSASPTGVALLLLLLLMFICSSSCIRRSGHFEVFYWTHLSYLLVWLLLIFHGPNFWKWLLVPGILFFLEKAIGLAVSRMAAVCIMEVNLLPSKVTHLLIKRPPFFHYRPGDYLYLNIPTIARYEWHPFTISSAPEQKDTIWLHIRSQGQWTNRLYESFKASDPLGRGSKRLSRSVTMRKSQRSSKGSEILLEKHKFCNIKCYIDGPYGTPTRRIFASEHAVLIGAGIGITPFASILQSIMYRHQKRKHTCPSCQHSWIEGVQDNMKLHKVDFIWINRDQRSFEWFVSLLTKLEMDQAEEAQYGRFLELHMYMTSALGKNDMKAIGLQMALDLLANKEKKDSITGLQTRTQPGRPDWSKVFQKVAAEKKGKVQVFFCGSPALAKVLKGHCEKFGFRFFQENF
# [11] = compound effects on lung adenocarcinoma cell viability – A549, calcein-AM fluorescence, 48 h, basal, profiling panel (AID 1162); settings: higher = more signal; further: test concentration not given here
# [12] = compound effects on differentiated 3T3-L1 adipocyte viability – cell-based, 3T3-L1 adipocytes, calcein-AM fluorescence, 48 h, basal, profiling panel (AID 1163); settings: 3T3-L1 adipocytes viability, higher = more signal; further: test concentration not given here
# [13] = compound effects on hepatocellular carcinoma cell viability – HepG2, calcein-AM fluorescence, 48 h, basal, profiling panel (AID 1164); settings: higher = more signal; further: test concentration not given here
# [14] = compound effects on multiple myeloma cell viability – MM1S, calcein-AM fluorescence, 48 h, basal, profiling panel (AID 1165); settings: higher = more signal;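 further: viability of MM1S multiple myeloma cells under basal unstimulated conditions; test concentration not given here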
# [15] = calcein-AM signal in unstimulated myeloma cells – cell-based, calcein-AM fluorescence, 48 h, PK04 Diversity Set, profiling panel (AID 1166); settings: RPMI8226 myeloma viability, higher = more signal;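 further: cells grown under basal conditions without added stimulus; test concentration not given here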
# [16] = JC-1 mitochondrial signal, unstimulated HepG2 cells – cell-based, JC-1 fluorescence, 24 h, 100 nL compound, profiling panel (AID 1167); settings: HepG2 mitochondrial potential, higher = more signal; further: test concentration not given here
# [17] = JC-1 mitochondrial signal, unstimulated adipocytes – cell-based, JC-1 fluorescence, 3T3-L1 adipocytes, 24 h, 100 nL compound, profiling panel (AID 1168); settings: JC-1 mitochondrial fluorescence, higher = more signal, called active from +8 up or from −8 down; further: test concentration not given here
# [18] = JC-1 mitochondrial signal, unstimulated myeloma cells – cell-based, JC-1 fluorescence, RPMI8226, 24 h, 100 nL compound, profiling panel (AID 1169); settings: JC-1 mitochondrial potential fluorescence, higher = more signal; further: test concentration not given here
# [19] = JC-1 mitochondrial signal, unstimulated MM1S myeloma – cell-based, JC-1 fluorescence, 24 h, 100 nL compound, profiling panel (AID 1170); settings: MM1S mitochondrial potential, higher = more signal; further: test concentration not given here
# [20] = resazurin metabolic signal in A549 cells – cell-based, resazurin fluorescence, 24 h, PK04 Diversity Set, profiling panel (AID 1171); settings: A549 viability, higher = more signal, called active from +8 up or from −8 down; further: test concentration not given here
SMILES,z-score [1],composite z-score [2],z-score [3],z-score [4],z-score [5],z-score [6],z-score [7],z-score [8],z-score [9],z-score [10],z-score [11],z-score [12],z-score [13],z-score [14],z-score [15],z-score [16],z-score [17],z-score [18],z-score [19],z-score [20]
CCOC(=O)C1=CCC(c2ccco2)N(S(=O)(=O)c2ccc(C)cc2)C1 (stereo not given),0.323 (inactive),0.247,9.57 (active),1.24 (inactive),0.252 (inactive),0.731 (inactive),0.406,-0.176 (inactive),-1.26 (inactive),0.758,-0.373,0.279,0.34,-2.93,-1.64,-0.843,-1.32 (inactive),0.733,-2.11,0.326 (inactive)
CCOC(=O)C[C@H]1[C@H](OC(=O)c2cc3ccccc3oc2=O)[C@@H](NC(=O)c2ccc3ccccc3c2)c2cc(OCCCO)ccc2N1C(=O)Cc1ccc(OC)cc1,-0.62 (inactive),-0.0479,7.22 (inactive),0.935 (inactive),0.703 (inactive),0.525 (inactive),-0.24,3.04 (inactive),1.01 (inactive),1.94,-0.103,0.528,-0.425,0.226,0.0557,-0.527,0.06 (inactive),-0.229,0.0571,0.379 (inactive)
O=C(NCC(O)CO)[C@@]1(CCS(=O)(=O)c2ccccc2)COC(c2ccc(OCCCO)cc2)=N1 (stereo not given in full),0.457 (inactive),0.467,29.3 (active),22.3 (active),1.7 (inactive),2.91 (inactive),-0.245,0.299 (inactive),1.77 (inactive),1.51,-0.696,-0.0875,0.261,-1.29,-0.187,-0.341,-0.834 (inactive),0.747,-0.815,1.01 (inactive)
O=C(CS)NCCCCCNC(=O)[C@@H]1C[C@@H]2C(=O)N[C@@H](Cc3ccccc3)C(=O)N2[C@@H]1c1cccc(OCCO)c1,-0.145 (inactive),-1.01,2.5 (inactive),0.148 (inactive),-0.395 (inactive),-0.0429 (inactive),-0.16,1.73 (inactive),0.924 (inactive),0.226,0.688,-0.284,1.18,0.57,0.521,1.51,0.19 (inactive),-0.203,-0.156,-0.488 (inactive)
COc1ccc([Si](C)(C)[C@H]2[C@H](CC(=O)N3CCC[C@H]3CO)O[C@@]3(C(=O)N(Cc4ccc(N5CCC5=O)cc4)c4ccccc43)[C@@H]2C)cc1,-0.691 (inactive),0.213,10 (active),1.8 (inactive),0.171 (inactive),0.746 (inactive),0.783,1.93 (inactive),1.63 (inactive),4.56,-0.428,0.303,-0.784,-2.65,-3.76,1.26,0.198 (inactive),-1.09,0.309,-0.737 (inactive)
[N-]=[N+]=Nc1ccccc1C[C@]1(C(=O)NCc2ccccc2)COC(c2ccc(OCCCO)cc2)=N1,0.325 (inactive),-0.442,30.8 (active),30.8 (active),3.25 (inactive),3.49 (inactive),-0.351,-3.07 (inactive),-1.03 (inactive),-1.91,-0.827,-0.143,-1.65,-3.58,-4.42,0.789,0.443 (inactive),-1.17,-2.33,-1.41 (inactive)
CC(C)C[C@@H]1NC(=O)[C@@]23C(=O)N[C@@H](Cc4ccccc4)C2[C@H](C)[C@@]2(C)O[C@H]2C3/C=C/C/C=C\CNC(=O)[C@@H](C)NC1=O (stereo not given in full),0.767 (inactive),-0.444,0.961 (inactive),-1.13 (inactive),-0.826 (inactive),-0.967 (inactive),0.338,0.848 (inactive),1.65 (inactive),0.953,-0.366,0.718,-0.0346,0.761,-1.12,0.991,0.625 (inactive),0.207,-0.342,1.16 (inactive)
COCCOC(=O)N1C(=O)[C@@]2(c3cc(C#CC4=CCCCC4)ccc31)[C@H](c1ccc(O)cc1)N1[C@H](c3ccccc3)[C@H](c3ccccc3)OC(=O)[C@H]1[C@@H]2C(=O)NC[C@H](O)c1ccccc1,0.289 (inactive),0.0406,1.8 (inactive),0.44 (inactive),-0.164 (inactive),0.368 (inactive),-0.147,1.5 (inactive),0.547 (inactive),1.55,-0.309,-0.539,0.778,-1.3,-3.84,-1.83,2.04 (inactive),-1.08,-1.06,-2.06 (inactive)
COC(=O)C1=CC(CCCO)=CC(C)N(Cc2cccc(OC(F)(F)F)c2)C=C1C(=O)OC (stereo not given),-0.0692 (inactive),0.248,2.3 (inactive),0.192 (inactive),0.983 (inactive),0.5 (inactive),-0.334,0.159 (inactive),-0.317 (inactive),0.859,1.35,0.0937,0.966,0.403,0.286,1.12,0.612 (inactive),-0.0402,-0.645,-0.149 (inactive)
COCCOC(=O)N1C(=O)[C@@]2(c3cc(C#CCC(C(=O)OC)C(=O)OC)ccc31)[C@H](C(=O)NC[C@H](O)c1ccccc1)[C@H]1C(=O)O[C@H](c3ccccc3)[C@H](c3ccccc3)N1[C@@H]2c1ccc(O)cc1,-0.128 (inactive),0.0977,2.35 (inactive),-0.27 (inactive),0.283 (inactive),0.27 (inactive),0.0648,1.71 (inactive),1.01 (inactive),1.84,0.395,0.408,1.26,-0.99,-1.74,0.126,-0.489 (inactive),-0.39,-0.491,-0.227 (inactive)
O=C1O[C@H](c2ccccc2)[C@H](c2ccccc2)N2[C@H]1[C@@H](C(=O)Nc1nc3ccccc3s1)[C@]1(C(=O)Nc3ccc(C#CC4=CCCCC4)cc31)[C@H]2c1ccc(O)cc1,2.68 (inactive),0.122,-0.559 (inactive),-0.0042 (inactive),-0.715 (inactive),0.193 (inactive),1.26,0.878 (inactive),0.214 (inactive),0.191,0.397,-0.197,0.992,-1.01,-2.01,-2.82,-0.216 (inactive),-0.886,-0.991,0.229 (inactive)
CCCCNC(=O)c1ccc(C#C[Si](C(C)C)(C(C)C)C(C)C)c(OC(C)=O)c1,-0.52 (inactive),-0.0518,0.964 (inactive),0.272 (inactive),0.551 (inactive),0.158 (inactive),0.152,1.26 (inactive),0.355 (inactive),0.458,-0.487,0.95,-2.45,-2.22,-4.09,-2.34,-0.281 (inactive),-1.1,-1.04,-0.363 (inactive)
COc1cc(NN2C(C(O)c3ccc(I)cc3)C=CC3C(=O)N(c4ccccc4)C(=O)C32)cc(OC)c1OC (stereo not given),-0.877 (inactive),0.365,2.08 (inactive),0.477 (inactive),0.481 (inactive),-0.497 (inactive),1.52,-3.15 (inactive),-4.09 (inactive),-6.01,-0.844,-0.294,-0.683,-0.344,-1.4,-1.14,-1.46 (inactive),-0.786,-1.4,-0.749 (inactive)
CN1C(=O)C2C(C1=O)C1C=C(CCCO)C2C(c2cccs2)N1Cc1cc2c(cc1Br)OCO2 (stereo not given),-0.139 (inactive),-0.0587,25.1 (active),15.9 (active),0.0521 (inactive),1.58 (inactive),0.791,0.196 (inactive),0.0713 (inactive),0.741,0.952,0.225,0.557,-0.635,-1.44,-0.129,-0.859 (inactive),-0.309,0.872,-0.0723 (inactive)
O=C1C2C=CC(C(O)c3cccc(O)c3)N(Nc3ccccc3)C2C(=O)N1c1ccccc1 (stereo not given),-1.09 (inactive),0.315,6.48 (inactive),0.214 (inactive),0.185 (inactive),0.115 (inactive),0.109,-3.44 (inactive),-6.62 (inactive),-6.85,-0.671,-0.096,-1.22,-0.109,-0.444,-2.04,0.166 (inactive),-0.0193,-1.37,-0.224 (inactive)
CO[C@H]1O[C@H](CO)[C@@H](OC(=O)c2ccc(Br)cc2)[C@@H]2OC(=O)[C@H](Cc3ccccc3)C/C=C/C[C@@H](Cc3ccccc3)C(=O)O[C@@H]12,2.28 (inactive),-0.715,2.36 (inactive),-0.765 (inactive),-1.53 (inactive),-1.02 (inactive),1.92,-4.18 (inactive),-0.416 (inactive),-1.82,1.77,0.863,0.857,-0.389,0.0226,-0.0867,-1.37 (inactive),0.796,-0.823,-1 (inactive)
